By AC50 is commonly meant the concentration at which the activity in the assay is half-maximal.

The nature of assay [1]: ATG_E_Box_CIS: Attagene CIS-FACTORIAL HepG2 Assay for human Enhancer Box (E-box) (AID 2282936). To be noted: HepG2 E-box cis-reporter transcription, actives raise or lower the signal. An outline of the steps: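 Transiently transfected HepG2, endogenous TF-driven reporters, 24 h dosing. Readout: RT-PCR plus capillary electrophoresis of fluorescent reporter fragments. Gain or loss of signal fitted bidirectionally against DMSO baseline.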

Assay [2] in a line: ATG_M_61_CIS: Attagene CIS-FACTORIAL HepG2 Assay for M61 Transcription Factor (Internal Marker) (AID 2282937). To be noted: HepG2 Attagene CIS-FACTORIAL M61 internal marker reporter; actives raise or lower the signal. An outline of the steps:
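This endpoint serves as an internal background control within a multiplexed HepG2 cis-reporter panel. Cells are exposed for 24 h; reporter mRNA is amplified, fluorescently labelled and sized by capillary electrophoresis, with DMSO as negative control.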

Assay [3] in a line: ATG_M_19_CIS: Attagene CIS-FACTORIAL HepG2 Assay for M19 Transcription Factor (Internal Marker) (AID 2282939). To be noted: HepG2 Attagene CIS-FACTORIAL M19 internal marker reporter; actives raise or lower the signal. The method, boiled down:
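In this multiplexed cell assay, transiently transfected HepG2 reporter units report endogenous transcription-factor activity; after 24 hours of treatment, labelled reporter cDNA fragments are quantified by capillary electrophoresis and fitted bidirectionally against DMSO.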

The nature of assay [4]: ATG_Ets_CIS: Attagene CIS-FACTORIAL HepG2 Assay for human Erythroblast Transformation Specific (ETS) (AID 2282941). To be noted: HepG2 ETS cis-reporter transcription; AC50: actives raise or lower the signal unless noted; outcome: actives raise or lower the signal unless noted. An outline of the steps: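 Cis-regulated reporter mRNA induction in HepG2 (transient transfection), 24 h exposure, RT-PCR plus capillary electrophoresis detection; DMSO serves as negative control and baseline.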

The target in assay [5] is Hepatocyte nuclear factor 3-beta (Homo sapiens) (UniProt Q9Y261). The assay is described as follows: ATG_FoxA2_CIS: Attagene CIS-FACTORIAL HepG2 Assay for human Forkhead box A2 (FOXA2) (AID 2282942). To be noted: HepG2 cis-reporter transcription factor activity, 24 h; actives raise or lower the signal. An outline of the steps: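 Cells: HepG2, transient multiplex reporter transfection. Exposure 24 h. Detection: reporter-specific RT-PCR, fluorescent labelling, restriction digest, capillary electrophoresis. Analysis: bidirectional curve fit, DMSO as negative control.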

The nature of assay [6]: ATG_FoxO_CIS: Attagene CIS-FACTORIAL HepG2 Assay for human Forkhead box O (FoxO) (AID 2282943). To be noted: HepG2 Attagene cis-reporter, FoxO element, mRNA; actives raise or lower the signal. The method, boiled down:
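Read-out: fluorescence of 6-FAM-labelled reporter cDNA fragments resolved by capillary electrophoresis. Transiently transfected HepG2 cells were dosed for 24 h; activity fitted in both directions relative to DMSO controls.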

Assay [7] can be described thus: ATG_GATA_CIS: Attagene CIS-FACTORIAL HepG2 Assay for human GATA Binding Protein (AID 2282944). To be noted: HepG2 GATA cis-element reporter, Attagene multiplex mRNA; actives raise or lower the signal. An outline of the steps:
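Measures endogenous transcription factor-driven reporter mRNA in HepG2 cells transiently carrying cis-regulated constructs. 24 h dosing; RNA via oligo(dT) reverse transcription, PCR, HpaI digestion, capillary electrophoresis; fitted relative to DMSO.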

A short description of assay [8]: ATG_GLI_CIS: Attagene CIS-FACTORIAL HepG2 Assay for human Zinc Finger Protein GLI1 (AID 2282945). To be noted: HepG2, Attagene cis-factorial reporter mRNA, GLI element; actives raise or lower the signal. The method, boiled down: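 Transiently transfected HepG2 cells report endogenous transcription factor activity via cis-element-driven reporter units. After 24 h compound exposure, reporter mRNA was measured by RT-PCR with capillary electrophoresis; bidirectional fitting against DMSO baseline.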

For assay [9], the target named is Bile acid receptor (Homo sapiens) (UniProt Q96RI1). The assay is described as follows: ATG_IR1_CIS: Attagene CIS-FACTORIAL HepG2 Assay for human Nuclear Receptor Subfamily 1 Group H Member 4 (NR1H4), IR1 submotif (AID 2282946). To be noted: IR1 reporter transcription, actives raise or lower the signal. The method, boiled down:
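Fluorescence of capillary-separated, HpaI-digested RT-PCR reporter products gave IR1-element mRNA induction in HepG2 cells 24 h after dosing. Endogenous transcription factors drove the cis-regulated reporters; activity was fitted bidirectionally against DMSO.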

A short description of assay [10]: ATG_GRE_CIS: Attagene CIS-FACTORIAL HepG2 Assay for human Glucocorticoid Response Elements (GRE) (AID 2282947). To be noted: HepG2 GRE cis-reporter, Attagene multiplex mRNA; AC50: actives raise or lower the signal unless noted; outcome: actives raise or lower the signal unless noted. The method, boiled down: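 Read-out: fluorescent reporter-transcript fragments separated by capillary electrophoresis after RT-PCR. Transiently transfected HepG2 cells carrying cis-element-driven reporter units were dosed for 24 h; gain or loss of signal fitted against DMSO control.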

Assay [11] in a line: ATG_ISRE_CIS: Attagene CIS-FACTORIAL HepG2 Assay for human Interferon Regulatory Factor 1 (IRF1) binding to an Interferon-Stimulated Response Element (ISRE) (AID 2282948). To be noted: HepG2 ISRE cis-reporter (Attagene), mRNA transcription readout; actives raise or lower the signal. The method, boiled down: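 Multiplexed mRNA reporter readout in human liver HepG2 cells: cis-element-driven reporters transfected, compound added for 24 h, transcripts amplified, fluorescently labelled and sized by capillary electrophoresis; curve fitting bidirectional against DMSO.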

The nature of assay [12]: ATG_M_32_CIS: Attagene CIS-FACTORIAL HepG2 Assay for M32 Transcription Factor (Internal Marker) (AID 2282949).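 Note: background control marker of the multiplexed CIS panel rather than a real target.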 To be noted: HepG2 Attagene cis-factorial M32 reporter, mRNA; actives raise or lower the signal. The method, boiled down: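 Transient MRTU transfection of HepG2; 24 h compound treatment; TriZol RNA, oligo(dT) RT, reporter PCR, 6-FAM primer extension, HpaI cut, CE. Gain/loss of signal vs DMSO.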

A short description of assay [13]: ATG_M_06_CIS: Attagene CIS-FACTORIAL HepG2 Assay for M06 Transcription Factor (Internal Marker) (AID 2282950). To be noted: HepG2 Attagene CIS-FACTORIAL M06 internal marker reporter; actives raise or lower the signal. The method, boiled down: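 One of many multiplexed endpoints: HepG2 reporter mRNA after 24 h dosing, detected by RT-PCR and capillary electrophoresis fluorescence; gain or loss of signal analysed against DMSO.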

Assay [14] has as its target Hypoxia-inducible factor 1-alpha (Homo sapiens) (UniProt Q16665). Nature of the assay: ATG_HIF1a_CIS: Attagene CIS-FACTORIAL HepG2 Assay for human Hypoxia Inducible Factor 1 (HIF1A) (AID 2282951). To be noted: HepG2 Attagene cis-factorial HIF1a reporter transcription; actives raise or lower the signal. The method, boiled down: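 HepG2, transient cis-reporter library, 24 h dosing. RNA → RT (oligo dT) → PCR → 6-FAM primer extension → HpaI → CE. Bidirectional curve fit vs DMSO.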

The target in assay [15] is Hepatocyte nuclear factor 6 (Homo sapiens) (UniProt Q9UBC0). The assay is described as follows: ATG_HNF6_CIS: Attagene CIS-FACTORIAL HepG2 Assay for human Hepatocyte Nuclear Factor 6 (HNF6) (AID 2282952). To be noted: HepG2 Attagene cis-factorial HNF6 reporter transcription; actives raise or lower the signal. The method, boiled down:
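Endogenous factor activity read in transiently transfected HepG2 via promoter-regulated reporter transcripts. RNA harvested 24 h post-dosing, reverse-transcribed, PCR-amplified, FAM-labelled, HpaI-digested and resolved by capillary electrophoresis; fitted in both directions against DMSO.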

Assay [16] deals with Heat shock factor protein 1 (Homo sapiens) (UniProt Q00613). The assay is described as follows: ATG_HSE_CIS: Attagene CIS-FACTORIAL HepG2 Assay for human Heat Shock Transcription Factor 1 (HSE) (AID 2282953). To be noted: HepG2 HSE cis-reporter, Attagene RNA transcription; actives raise or lower the signal. The method, boiled down:
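Using HepG2 with transfected cis-driven reporter constructs, compound effects on endogenous factor activity are scored as reporter mRNA change at 24 h. Detection: RT-PCR, HpaI digestion, capillary electrophoresis; bidirectional fitting to DMSO.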

Assay [17] can be described thus: ATG_PBREM_CIS: Attagene CIS-FACTORIAL HepG2 Assay for human Phenobarbital-responsive Enhancer Module (PBREM) (AID 2282955). To be noted: HepG2 PBREM cis-reporter, Attagene multiplexed transcription; actives raise or lower the signal. The method, boiled down: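 HepG2, transient MRTU transfection, 24 h dosing; RNA → oligo(dT) RT → PCR → 6-FAM extension → HpaI → CE. Bidirectional fit vs DMSO.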

Assay [18] in a line: ATG_MRE_CIS: Attagene CIS-FACTORIAL HepG2 Assay for human Metal Responsive Element (MRE) (AID 2282954). To be noted: HepG2 MRE cis-reporter transcription, Attagene multiplex; actives raise or lower the signal. An outline of the steps:
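RT-PCR/capillary electrophoresis readout of reporter mRNA, 24 h post-dosing, in HepG2 cells transfected with multiplexed cis-regulated reporter constructs. Gain or loss of signal fitted bidirectionally against DMSO baseline.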

Assay [19] in a line: ATG_ERE_CIS: Attagene CIS-FACTORIAL HepG2 Assay for Estrogen Response Element (ERE) (AID 2282940). To be noted: HepG2 ERE cis-reporter, Attagene RNA transcript; actives raise or lower the signal. An outline of the steps: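 Measuring endogenous transcription factor output, the assay doses transfected HepG2 cells for 24 hours and quantifies reporter transcripts by fluorescent RT-PCR and capillary electrophoresis, with DMSO as baseline.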

Values joined by “and” are separate entries in the source; they are usually repeats but may differ in a detail not shown here. Identical values can stand only once. More than one record can exist for a structure, and the calls need not agree. Active and inactive are the calls of the source. Rule for the calls: active = hit-call score of the fitted dose curve at least 0.9, where 1 is the maximum; inactive = score below 0.9.

Sequence of Hepatocyte nuclear factor 6 (Homo sapiens) (Q9UBC0 whole entry, looked up): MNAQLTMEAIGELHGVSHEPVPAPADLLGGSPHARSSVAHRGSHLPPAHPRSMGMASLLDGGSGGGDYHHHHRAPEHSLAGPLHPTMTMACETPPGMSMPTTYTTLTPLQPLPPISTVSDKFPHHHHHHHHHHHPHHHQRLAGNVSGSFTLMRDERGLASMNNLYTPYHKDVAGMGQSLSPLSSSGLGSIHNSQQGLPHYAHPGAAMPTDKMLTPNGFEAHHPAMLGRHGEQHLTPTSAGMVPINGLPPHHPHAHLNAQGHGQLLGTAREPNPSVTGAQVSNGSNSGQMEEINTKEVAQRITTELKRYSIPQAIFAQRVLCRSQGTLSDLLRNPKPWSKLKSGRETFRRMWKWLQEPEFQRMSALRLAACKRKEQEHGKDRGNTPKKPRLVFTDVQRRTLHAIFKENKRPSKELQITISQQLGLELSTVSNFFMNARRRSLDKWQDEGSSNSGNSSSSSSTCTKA
Sequence of Hepatocyte nuclear factor 3-beta (Homo sapiens) (Q9Y261 whole entry, looked up): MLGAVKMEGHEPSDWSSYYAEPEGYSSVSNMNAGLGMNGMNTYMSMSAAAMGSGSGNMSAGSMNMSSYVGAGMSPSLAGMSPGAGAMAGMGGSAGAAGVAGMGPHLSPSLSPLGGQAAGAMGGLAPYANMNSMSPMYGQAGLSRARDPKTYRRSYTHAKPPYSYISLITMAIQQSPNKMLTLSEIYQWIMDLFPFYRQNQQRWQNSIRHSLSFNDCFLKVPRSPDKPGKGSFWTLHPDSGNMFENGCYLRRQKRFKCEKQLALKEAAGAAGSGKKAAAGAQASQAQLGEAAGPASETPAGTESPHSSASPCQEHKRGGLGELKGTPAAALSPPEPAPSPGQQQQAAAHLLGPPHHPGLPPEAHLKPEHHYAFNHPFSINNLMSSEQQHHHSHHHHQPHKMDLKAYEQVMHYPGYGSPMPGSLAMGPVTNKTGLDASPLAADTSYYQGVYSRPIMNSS
Sequence of Heat shock factor protein 1 (Homo sapiens) (Q00613 whole entry, looked up): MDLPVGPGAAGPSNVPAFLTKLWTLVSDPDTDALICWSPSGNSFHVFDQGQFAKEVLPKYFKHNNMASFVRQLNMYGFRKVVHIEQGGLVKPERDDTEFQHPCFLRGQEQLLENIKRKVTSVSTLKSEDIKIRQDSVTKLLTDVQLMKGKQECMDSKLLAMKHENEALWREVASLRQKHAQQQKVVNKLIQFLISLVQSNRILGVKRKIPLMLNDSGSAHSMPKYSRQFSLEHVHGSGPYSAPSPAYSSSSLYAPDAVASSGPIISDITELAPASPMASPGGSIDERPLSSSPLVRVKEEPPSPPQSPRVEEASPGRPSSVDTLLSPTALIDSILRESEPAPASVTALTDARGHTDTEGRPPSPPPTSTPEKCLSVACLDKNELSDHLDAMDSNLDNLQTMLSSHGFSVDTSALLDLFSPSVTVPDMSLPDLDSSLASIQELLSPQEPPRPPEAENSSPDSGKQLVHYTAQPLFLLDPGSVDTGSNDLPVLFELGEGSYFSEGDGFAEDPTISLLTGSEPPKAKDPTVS
Sequence of Hypoxia-inducible factor 1-alpha (Homo sapiens) (Q16665 whole entry, looked up): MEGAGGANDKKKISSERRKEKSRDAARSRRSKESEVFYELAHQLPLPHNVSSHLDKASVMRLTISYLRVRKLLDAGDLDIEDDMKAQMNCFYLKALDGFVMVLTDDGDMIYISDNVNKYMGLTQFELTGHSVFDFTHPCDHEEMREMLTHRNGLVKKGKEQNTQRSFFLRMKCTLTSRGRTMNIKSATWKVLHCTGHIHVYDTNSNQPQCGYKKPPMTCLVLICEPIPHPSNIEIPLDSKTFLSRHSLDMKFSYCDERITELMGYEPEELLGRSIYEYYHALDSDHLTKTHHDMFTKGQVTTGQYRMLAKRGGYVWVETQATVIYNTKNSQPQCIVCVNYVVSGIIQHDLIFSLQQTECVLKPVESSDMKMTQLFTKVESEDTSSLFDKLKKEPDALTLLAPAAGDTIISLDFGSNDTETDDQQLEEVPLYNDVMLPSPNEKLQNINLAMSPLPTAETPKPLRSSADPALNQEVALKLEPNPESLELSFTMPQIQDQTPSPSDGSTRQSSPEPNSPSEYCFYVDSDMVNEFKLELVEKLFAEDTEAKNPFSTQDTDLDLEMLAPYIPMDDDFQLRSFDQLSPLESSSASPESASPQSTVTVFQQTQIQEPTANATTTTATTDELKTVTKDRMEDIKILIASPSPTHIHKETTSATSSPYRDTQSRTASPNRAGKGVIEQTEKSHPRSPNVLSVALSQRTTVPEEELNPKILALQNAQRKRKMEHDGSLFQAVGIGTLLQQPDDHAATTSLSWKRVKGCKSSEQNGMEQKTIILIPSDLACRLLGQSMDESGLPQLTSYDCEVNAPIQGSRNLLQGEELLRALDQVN
Sequence of Bile acid receptor (Homo sapiens) (Q96RI1 whole entry, looked up): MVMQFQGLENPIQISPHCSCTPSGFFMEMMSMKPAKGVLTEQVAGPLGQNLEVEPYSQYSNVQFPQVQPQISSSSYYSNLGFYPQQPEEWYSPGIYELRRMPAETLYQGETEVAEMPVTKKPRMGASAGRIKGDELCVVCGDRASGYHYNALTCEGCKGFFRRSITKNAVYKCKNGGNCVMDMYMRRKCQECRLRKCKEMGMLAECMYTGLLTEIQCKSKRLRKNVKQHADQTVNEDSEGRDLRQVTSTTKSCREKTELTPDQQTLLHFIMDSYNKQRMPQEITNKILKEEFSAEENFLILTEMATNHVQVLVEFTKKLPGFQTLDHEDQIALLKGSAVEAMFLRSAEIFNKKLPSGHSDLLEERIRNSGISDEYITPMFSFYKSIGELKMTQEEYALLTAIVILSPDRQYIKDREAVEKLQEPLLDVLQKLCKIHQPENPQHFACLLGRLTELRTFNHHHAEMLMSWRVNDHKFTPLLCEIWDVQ

Regarding `Cc1cc(Cc2cc(C)cc(C(C)(C)C)c2O)c(O)c(C(C)(C)C)c1`, the result in assay [1], in assay [2], in assay [3], in [7], in assay [10] and in assay [11] was inactive. Further, the compound was called inactive in assay [13] and in assay [16]. The AC50 is 79.4 µM (active) in [4]; 128 µM (active) in assay [5]; 51.4 µM (active) in assay [6]; 165 µM (active) in [8]; 169 µM (active) in assay [9]; 100 µM (active) in assay [12]. Moreover, the AC50 in assay [14] was 41.4 µM (active); in assay [15], 176 µM (active); in [17] it was 151 µM (active).

Turning to `CCN(CCC#N)c1ccccc1`, the result in [1], in [2], in [3], in [4], in [6] and in [7] was inactive. In addition, the compound was called inactive in assay [8], in [9], in assay [10], in assay [12], in [13] and in assay [14]. Further, the outcome in assay [15], in assay [16], in assay [18] and in assay [17] was inactive.

Take `O=C(C=C(O)C(F)(F)F)C(F)(F)F`: the outcome in [1], in assay [2], in assay [3], in [4], in assay [5] and in assay [6] was inactive. For the same compound, the compound was classed as inactive in [7], in assay [8], in assay [9], in assay [10], in [11] and in assay [12]. The result in assay [13], in [14], in [15], in [16], in assay [18] and in assay [17] was inactive.

For `c1cnc2c(c1)ccc1cccnc12`, the AC50 in [1] was 5.67 µM (active) and 3.9 µM (active); in assay [11], 7.67 µM (active) and 7.15 µM (active); in assay [16], 144 µM (active); in [17], 100 µM (active). The compound was classed as inactive in [2], in [3], in [4], in assay [6], in assay [7] and in [8]. Moreover, the call in assay [10], in [12], in assay [13], in [15], in assay [16] and in [18] was inactive. Further, the result in assay [17] was inactive.

With `Cc1cccc2c1ccc1ccccc12`, the outcome in [1], in [2], in assay [3], in assay [4], in assay [5] and in assay [6] was inactive. The compound was classed as inactive in assay [7], in assay [8], in assay [9], in assay [10], in assay [11] and in assay [12]. The call in assay [13], in assay [14], in assay [15], in [16], in assay [18] and in [17] was inactive. In addition, in assay [19], the AC50 was 10.2 µM (active).
